Structures are written as SMILES. Calls of active or inactive are those of the source. How the source made its calls: active means hit-call score of the fitted dose curve at least 0.9, where 1 is the maximum; inactive means score below 0.9.

Read-out in assay [1]: Vascular endothelial growth factor receptor 2 (Homo sapiens) (UniProt P35968)
In words: BSK_4H_VEGFRII: BioMAP Diversity Plus: 4H Assay for Vascular endothelial growth factor receptor 2 (VEGFR2) Biomarker Activity (AID 2283031).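 On AC50: cell-surface VEGFR2 protein level quantified by ELISA.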 Particulars: primary human endothelial cells (HUVEC); actives raise or lower the signal. In outline:
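HUVEC (human primary), 4H system; 24 h post-dose; VEGFRII by ELISA; bidirectional curve fit vs DMSO baseline; gain or loss of signal scored.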

Read-out in assay [2]: Vascular cell adhesion molecule 1 (VCAM1), VCAM1 (gene 7412)
In words: BSK_4H_VCAM1: BioMAP Diversity Plus: 4H Assay for Vascular cell adhesion molecule 1 (VCAM1) Biomarker Activity (AID 2283033).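 On outcome: cell-surface VCAM-1 protein measured by ELISA.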 Particulars: primary human endothelial cells (HUVEC); actives raise or lower the signal. In outline: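 VCAM-1 ELISA read 24 h after chemical dosing of HUVEC in the BioMAP 4H system, with gain or loss of signal fitted relative to DMSO. Parallel SRB staining (560 nm) checked overt cytotoxicity.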

Read-out in assay [3]: Interferon-gamma inducible Protein 10 (IP10), CXCL10 (gene 3627)
In words: BSK_BE3C_IP10: BioMAP Diversity Plus: BE3C Assay for Interferon-gamma inducible Protein 10 (IP10) Biomarker Activity (AID 2283034). Particulars: primary human bronchial epithelial cells; actives raise or lower the signal. In outline:
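IP-10 quantified by ELISA in human primary bronchial epithelial cell cultures at 24 hours post-dosing. Gain or loss of signal fitted relative to DMSO; parallel SRB staining assessed overt cytotoxicity.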

Read-out in assay [4]: Monokine induced gamma interferon (MIG), CXCL9 (gene 4283)
In words: BSK_BE3C_MIG: BioMAP Diversity Plus: BE3C Assay for Monokine induced gamma interferon (MIG) Biomarker Activity (AID 2283035).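 On outcome: MIG protein measured by ELISA in BE3C cultures after 24 h of dosing.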 Particulars: primary human bronchial epithelial cells; actives raise or lower the signal. The gist of the method: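 hu bronchial epithelial 1° cells, 24 h cpd; MIG by ELISA; bidirectional fit, DMSO = baseline.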

Read-out in assay [5]: Transforming growth factor beta 1 (TGFb1), TGFB1 (gene 7040)
In words: BSK_BE3C_TGFb1: BioMAP Diversity Plus: BE3C Assay for Transforming growth factor beta 1 (TGFb1) Biomarker Activity (AID 2283036;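 on outcome: TGF-b1 protein level measured by ELISA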). The conditions noted are these: primary human bronchial epithelial cells; actives raise or lower the signal. In outline:
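ELISA readout of TGF-b1 from human lung bronchial epithelial primary cells, taken 24 h post-treatment. Gain or loss of signal fitted relative to DMSO baseline, with parallel SRB staining for overt cytotoxicity.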

Read-out in assay [6]: Plasminogen activator inhibitor-1 (PAI1), SERPINE1 (gene 5054)
In words: BSK_BE3C_PAI1: BioMAP Diversity Plus: BE3C Assay for Plasminogen activator inhibitor-1 (PAI1) Biomarker Activity (AID 2283037). The conditions noted are these: primary human bronchial epithelial cells; actives raise or lower the signal. In outline:
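PAI-1 was measured by ELISA in human primary bronchial epithelial cultures 24 h after chemical dosing, with cytotoxicity checked by SRB total-protein staining in parallel cultures. Activity was fitted in both directions relative to DMSO.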

Read-out in assay [7]: urokinase plasminogen activator (uPA), PLAU (gene 5328)
In words: BSK_BE3C_uPA: BioMAP Diversity Plus: BE3C Assay for urokinase plasminogen activator (uPA) Biomarker Activity (AID 2283038).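 On outcome: uPA protein level quantified by ELISA in cell cultures; uPA read one day after compound addition.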 The conditions noted are these: primary human bronchial epithelial cells; actives raise or lower the signal. The gist of the method:
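ELISA read-out of uPA in human lung primary bronchial epithelial cultures, 24 h post-dosing. Gain or loss of signal fitted bidirectionally relative to DMSO baseline; cytotoxicity checked in parallel cultures via SRB total protein stain.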

Read-out in assay [8]: Interleukin-6 (IL6), IL6 (gene 3569)
In words: BSK_CASM3C_IL6: BioMAP Diversity Plus: CASM3C Assay for Interleukin-6 (IL6) Biomarker Activity for (AID 2283040). The conditions noted are these: primary human coronary artery smooth muscle cells; actives raise or lower the signal.

Read-out in assay [9]: Urokinase-type plasminogen activator receptor (uPAR), PLAUR (gene 5329)
In words: BSK_BE3C_uPAR: BioMAP Diversity Plus: BE3C Assay for Urokinase-type plasminogen activator receptor (uPAR) Biomarker Activity (AID 2283039).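 On outcome: cells exposed to compound for one day before measurement.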 The conditions noted are these: primary human bronchial epithelial cells; actives raise or lower the signal. In outline: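 uPAR levels were measured by ELISA after 24 h compound treatment of primary human bronchial epithelial cells, fitted in both directions relative to DMSO. Parallel SRB staining served as the cytotoxicity read-out.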

By AC50 is commonly meant the midpoint of the concentration-response curve, whichever way the signal moves. As for `CSC1=N[C@@](C)(c2ccccc2)C(=O)N1Nc1ccccc1`, the outcome in assay [1], in [3], in [4], in assay [5], in assay [6] and in assay [7] was inactive. In assay [8], the result was inactive. The AC50 in [2] was 9.4 µM (active).
Turning to `CSc1nnc(C(C)(C)C)c(=O)n1N`, the outcome in assay [1], in assay [2], in [4], in assay [5], in assay [6] and in assay [7] was inactive. Further, the outcome in assay [9] and in [8] was inactive. For the same molecule, the AC50 in [3] is 7.16 µM (active).
On to `CCOP(=S)(OCC)Oc1cc(C)nc(C(C)C)n1`, for which the outcome in assay [1], in assay [2], in assay [3], in assay [4], in assay [5] and in assay [6] was inactive. For the same molecule, the outcome in assay [7], in assay [9] and in assay [8] was inactive.
For `CCOP(=S)(Oc1cnc(C(C)(C)C)nc1)OC(C)C` (configuration not stated), the AC50 is 31.9 µM (active) in [1] and 36.8 µM (active) in assay [2]. Moreover, the result in assay [3], in [4], in assay [5], in assay [6], in assay [7] and in assay [8] was inactive.
For `Nc1nc(N)nc(NC2CC2)n1`, the outcome in assay [1], in assay [2], in [3], in assay [4], in [5] and in [6] was inactive. Moreover, the outcome in assay [7] and in assay [8] was inactive.
`CNC(=O)Oc1cccc2c1OC(C)(C)O2`: the result in assay [1], in assay [3], in assay [4], in assay [5], in assay [6] and in assay [7] was inactive. Besides, the outcome in assay [8] was inactive. Besides, the half-maximal activity concentration (AC50) in assay [2] is 20 µM (active).
Turning to `CCOP(=S)(OCC)OC(Cl)C(Cl)(Cl)Cl` (configuration not stated), the outcome in assay [1], in [2], in assay [3], in assay [4], in assay [5] and in assay [6] was inactive. Moreover, the result in assay [7] and in [9] was inactive. In addition, in assay [8], the AC50 was 20 µM (active).
Consider `CCCCN(CC)c1c([N+](=O)[O-])cc(C(F)(F)F)cc1[N+](=O)[O-]`, for which the outcome in assay [1], in [4], in assay [5], in [6], in assay [7] and in [8] was inactive. The AC50 in assay [2] was 20 µM (active); in [3], 29.9 µM (active).
`COc1cccc(C(=O)NN(C(=O)c2cc(C)cc(C)c2)C(C)(C)C)c1C`: the outcome in assay [1], in assay [2], in assay [3], in assay [4], in assay [5] and in assay [6] was inactive. Besides, the result in assay [7], in [9] and in [8] was inactive.
Regarding `CCC(=O)Nc1ccc(Cl)c(Cl)c1`, the result in assay [1], in assay [2], in assay [4], in [6], in assay [7] and in assay [9] was inactive. In [8], the result was inactive. In addition, the AC50 was 27.2 µM (active) in [3] and 3.97 µM (active) in assay [5].
In the case of `CN(C)C(=O)Nc1cccc(C(F)(F)F)c1`, the outcome in assay [1], in [2], in assay [3], in assay [4], in [5] and in [6] was inactive. The result in assay [7] and in assay [8] was inactive.
In the case of `C[N+]1(C)CCCCC1`, the result in assay [1], in [2], in [3], in assay [4], in assay [6] and in assay [7] was inactive. Moreover, the outcome in [9] and in [8] was inactive. Moreover, the AC50 in assay [5] is 0.193 µM (active).
Regarding `CCc1cnc(C2=NC(C)(C(C)C)C(=O)N2)c(C(=O)O)c1` (configuration not stated), the outcome in assay [1], in assay [2], in [3], in assay [4], in assay [5] and in assay [6] was inactive. For the same molecule, the result in assay [7], in [9] and in assay [8] was inactive.
For `CC1(C(=O)Nc2ccc(O)c(Cl)c2Cl)CCCCC1`, the outcome in assay [1], in [2], in [3], in assay [4], in assay [5] and in assay [6] was inactive. For the same molecule, the result in assay [7] and in assay [8] was inactive.
Turning to `Cc1ccn2nc(S(=O)(=O)Nc3c(F)cccc3F)nc2n1`, the outcome in assay [1], in assay [2], in assay [3], in assay [4], in assay [5] and in assay [6] was inactive. Further, the result in [7] and in [8] was inactive.
Take `CCOP(=S)(OCC)Oc1ccc([N+](=O)[O-])cc1`: the outcome in assay [1], in [2], in assay [3], in assay [4], in [5] and in assay [6] was inactive. Moreover, the outcome in assay [7], in assay [9] and in [8] was inactive.
In the case of `CCOC(=O)CC(SP(=O)(OC)OC)C(=O)OCC` (configuration not stated), the result in assay [1], in [2], in [3], in assay [4], in assay [5] and in assay [6] was inactive. Further, the outcome in assay [7] and in assay [8] was inactive.
As for `CC(C)[C@H](C(=O)O[C@H](C#N)c1cccc(Oc2ccccc2)c1)c1ccc(Cl)cc1`, the outcome in assay [1], in [3], in assay [4], in assay [5], in assay [6] and in assay [7] was inactive. Also, in [8], the result was inactive. The AC50 in [2] was 2.95 µM (active).
For the molecule `CCOC(=O)COc1cc(-c2nn(C)c(OC(F)F)c2Cl)c(F)cc1Cl`, the result in assay [1], in assay [2], in [3], in assay [4], in [5] and in [6] was inactive. Besides, the result in assay [7] and in assay [8] was inactive.
As to `CCCOCC(=Nc1ccc(Cl)cc1C(F)(F)F)n1ccnc1`, the AC50 in [2] is 30.7 µM (active); in [3], 32.3 µM (active); in assay [4] it was 35.3 µM (active); in assay [6] it was 30.9 µM (active); in assay [7] it was 34.5 µM (active). The result in assay [8] was inactive.
For the molecule `CCOP(=O)(SC(C)CC)N1CCSC1=O` (configuration not stated), the result in [1], in assay [2], in [3], in [4], in assay [5] and in assay [6] was inactive. Also, the outcome in assay [7] and in assay [8] was inactive.
Take `CCCSP(=O)(OCC)Oc1ccc(Br)cc1Cl` (configuration not stated): the result in assay [1], in [4], in assay [5], in assay [6] and in assay [7] was inactive. Also, the AC50 was 29.8 µM (active) in assay [2], 29.1 µM (active) in [3] and 23 µM (active) in assay [8].
On to `CC(Oc1cccc(Cl)c1)C(=O)O` (configuration not stated), for which the outcome in assay [1], in assay [2], in assay [3], in [4], in assay [5] and in assay [6] was inactive. Moreover, the result in [7] and in assay [8] was inactive.
For the molecule `CCNc1nc(Cl)nc(NC(C)(C)C#N)n1`, the outcome in assay [1], in [2], in assay [3], in [4], in assay [5] and in assay [6] was inactive. Moreover, the outcome in assay [7] and in assay [8] was inactive.
Turning to `C[Si](Cn1cncn1)(c1ccc(F)cc1)c1ccc(F)cc1`, the result in assay [1], in assay [2], in assay [3], in assay [4], in [5] and in [6] was inactive. Also, the outcome in assay [7] and in [8] was inactive.
As to `CON=C(C(=O)OC)c1ccccc1CON=C(C)c1cccc(C(F)(F)F)c1`, the outcome in [1], in assay [2], in assay [4], in assay [5] and in [7] was inactive. Further, the AC50 is 20 µM (active) in assay [3], 8.79 µM (active) in [6], 5.37 µM (active) in [9] and 1.92 µM (active) in assay [8].
`CCOP(=O)(OCC)Oc1cc(C)nc(C(C)C)n1`: the outcome in [1], in [2], in assay [3], in [4], in assay [5] and in [6] was inactive. Moreover, the result in [7] and in assay [8] was inactive.
As to `C#CC(C)(C)NC(=O)c1cc(Cl)cc(Cl)c1`, the result in assay [1], in assay [2], in [4], in assay [5], in assay [6] and in assay [7] was inactive. In assay [8], the outcome was inactive. In addition, the half-maximal activity concentration (AC50) in [3] was 14.9 µM (active).
Consider `CCCSP(=O)(OCC)SCCC`, for which the result in [1], in assay [2], in assay [3], in [4], in assay [5] and in assay [6] was inactive. Further, the outcome in assay [7], in [9] and in [8] was inactive.
As for `CNC(=O)ON=C(C)SC`, the result in [1], in assay [2], in assay [3], in assay [4], in [5] and in assay [6] was inactive. The result in assay [7] and in assay [8] was inactive.
Take `COP(=O)(NC(C)=O)SC` (configuration not stated): the result in [1], in [2], in [3], in [4], in assay [5] and in [6] was inactive. For the same molecule, the result in assay [7], in [9] and in [8] was inactive.

The values above are taken from PubChem BioAssay (EPA / NIEHS).
